Experimental data as given in PubChem BioAssay (EPA / NIEHS).
The source made the active and inactive calls. How the source made its calls: active means hit-call score of the fitted dose curve at least 0.9, where 1 is the maximum; inactive means score below 0.9.

Assay: APR_HepG2_MitoMass_1hr: Apredica 1-hour HepG2 Assay for Mitochondrial Mass (AID 2282674)
Conditions: high-content imaging, actives raise or lower the signal
Description: APR_HepG2_1hr is a cell-based, multiplexed-readout assay that uses HepG2, a human liver cell line, with measurements taken at 1 hour after chemical dosing in a 384-well plate.APR_HepG2_MitoMass_1hr is one of 10 assay component(s) measured or calculated from the APR_HepG2_1hr assay. It is designed to make measurements of cell phenotype, a form of morphology reporter, as detected with fluorescence intensity signals by HCS Fluorescent Imaging technology.Data from the assay component APR_HepG2_MitoMass_1hr was analyzed into 1 assay endpoint. This assay endpoint, APR_HepG2_MitoMass_1hr, was analyzed with bidirectional fitting relative to DMSO as the negative control and baseline of activity. Using a type of morphology reporter, gain or loss-of-signal activity can be used to understand changes in the signaling. Furthermore, this assay endpoint can be referred to as a primary readout, because this assay has produced multiple assay endpoints where this one serves a signaling function. To generalize the intended target to other relatable targets, this assay endpoint is annotated to the cell morphology intended target family, where the subfamily is organelle conformation.
Cells were treated with dimethyl sulfoxide (DMSO) as a solvent control at a final concentration of 0.5% v/v or with compounds in DMSO with a resulting final DMSO concentration of 0.5% v/v. Compound treatment was done at concentrations of 0.39, 0.78, 1.56, 3.12, 6.24, 12.5, 25, 50, 100, and 200 uM in duplicate on each plate. Cells were treated with compounds for 1, 24, or 72 hr. Carbonyl […] m-chloro-phenylhydrazone (CCCP) and taxol were used as positive controls for mitochondrial function and cytoskeletal stability, respectively; DMSO served as the negative control for this experiment. Cells were fixed by the direct addition of 50 uL formaldehyde in Hank's Balanced Salt Solution (HBSS) to a final concentration of 3.7%. After incubation in the fixation medium for 30 min at room temperature (293-298 K), cells were rinsed twice with HBSS and treated with cell permeabilization buffer (16 uL of 0.5% Triton X-100) for 10 min at room temperature (293-298 K) before labeling. For mitochondrial membrane potential and mitochondrial measurements, pre-fixed cells were incubated with 50 uL of MitoTracker Red CMXRos (Invitrogen) at a concentration of 250 nM for 30 min before fixation. In the remaining cases, post-fixed cells were labeled by incubation with a multiplexed mixture of primary antibodies in HBSS for 60 min at room temperature (293-298 K) to detect immunoreactivity of c-Jun (1:500), phospho-histone H3 (1:100), phospho-histone H2A.x (1:200), p53 (1:400), alpha-tubulin (1:200) and Hoechst 33342 (2 ug/mL). Cells were labeled for multiplexed imaging on two separate plates: a) Hoechst 33342, MitoTracker Red, phospho-histone H3, and alpha-tubulin, and b) Hoechst 33342, phospho-histone H2A.x, and c-Jun. A final rinse with HBSS (50 uL) was performed before analysis. The primary and secondary antibodies for the proteins were phospho-histone H3 (rabbit anti-phospho-histone H3 and FITC-donkey anti-rabbit IgG), phospho-histone H2A.x (mouse anti-phospho-histone H2A.x and FITC-donkey anti-mouse IgG), c-Jun (rabbit anti-phospho-c-Jun and Cy3-donkey anti-rabbit IgG), p53 (sheep anti-p53 and Cy5-donkey anti-sheep IgG), alpha-tubulin (mouse anti-alpha-tubulin and Cy5-donkey anti-mouse IgG). These antibodies are available as the CellCiphr HepG2 assay kit (Millipore).Digital images of each well were captured using a Cellomics ArrayScan VTI (Thermo Scientific Cellomics) (0.8 NA objective, 0.63x optical coupler, and XF-93 filter set) at 20x magnification. The images were acquired using the autofocus feature of the ArrayScan instrument, which entails the following steps. First, the camera focuses on channel 1 (Hoechst 33342), where nuclei are identified. Second, a Z offset of 1 um is used for capturing mitochondria (MitoTracker Red). Third, a Z offset of -2 um is used for capturing the cytoskeleton (tubulin). […]
In the case of `COC(=O)c1c(Cl)nn(C)c1S(=O)(=O)NC(=O)Nc1nc(OC)cc(OC)n1`, the outcome is reported as “inactive”. For `N#CSCSc1nc2ccccc2s1`, the AC50 was 28.1 µM (active). In the case of `COCCO`, the outcome is reported as “inactive”. For `CSC(=O)c1cccc2nnsc12`, the outcome was “inactive”. In the case of `CCC(C)OC(=O)N1CCCCC1CCO` (stereo not given), the outcome is reported as “inactive”. With `CC(C)(C)[C@@H](O)[C@@H](Cc1ccc(Cl)cc1)n1cncn1` the outcome was “inactive”. With `CCSC(=O)N(CC(C)C)CC(C)C` the outcome was “inactive”. For `CCN(Cc1c(F)cccc1Cl)c1c([N+](=O)[O-])cc(C(F)(F)F)cc1[N+](=O)[O-]`, the outcome was “inactive”. In the case of `CCOC(=O)C(C)Oc1ccc(Oc2cnc3cc(Cl)ccc3n2)cc1` (stereo not given), the outcome is reported as “inactive”. In the case of `CCOC(=O)C(C)Oc1ccc(Oc2nc3ccc(Cl)cc3o2)cc1` (stereo not given), the outcome is reported as “inactive”. For `COC(=O)c1ccc(I)cc1S(=O)(=O)NC(=O)Nc1nc(C)nc(OC)n1`, the outcome was “inactive”. In the case of `CCCCC(CC)CN1C(=O)C2C3C=CC(C3)C2C1=O` (stereo not given), the outcome is reported as “inactive”. In the case of `CCOC(=O)NCCOc1ccc(Oc2ccccc2)cc1`, the outcome is reported as “inactive”. In the case of `COc1nc(C)nc(NC(=O)NS(=O)(=O)c2ccccc2OCCCl)n1`, the outcome is reported as “inactive”. With `COc1c(Cl)ccc(Cl)c1C(=O)O` the outcome was “inactive”. For `CN(C)C(=O)Nc1ccc(Cl)c(Cl)c1`, the outcome was “inactive”. With `CCC(O)=C1C(=O)CC(C(=O)O)CC1=O` (stereo not given) the outcome was “inactive”. For `CCCCOC(=O)C(C)Oc1ccc(Oc2ccc(C(F)(F)F)cn2)cc1` (stereo not given), the outcome was “inactive”. In the case of `CCOC(=O)[C@H](C)Oc1ccc(Oc2nc3ccc(Cl)cc3o2)cc1`, the outcome is reported as “inactive”. With `COC(=O)c1cccc(C)c1S(=O)(=O)NC(=O)Nc1nc(OCC(F)(F)F)nc(N(C)C)n1` the outcome was “inactive”. With `CCN(CC)C(=O)c1cccc(C)c1` the outcome was “inactive”. With `CCCCOCCOCCOCc1cc2c(cc1CCC)OCO2` the outcome was “inactive”. For `CCCN(CCC)c1c([N+](=O)[O-])cc(C(F)(F)F)c(N)c1[N+](=O)[O-]`, the AC50 was 158 µM (active). With `CCCCCOC(=O)COc1cc(N2C(=O)C3=C(CCCC3)C2=O)c(F)cc1Cl` the outcome was “inactive”. In the case of `O=C(Nc1ccc([N+](=O)[O-])cc1Cl)c1cc(Cl)ccc1O`, the outcome is reported as “inactive”. In the case of `CCOC(=O)COc1cc(-n2ncc(C(F)(F)F)c(C)c2=O)c(F)cc1Cl`, the outcome is reported as “inactive”. For `O=C(O)C1(C(=O)Nc2ccc(Cl)cc2Cl)CC1`, the outcome was “inactive”. With `c1ccc2[nH]c(-c3cscn3)nc2c1` the outcome was “inactive”. For `C#CCOC(=O)[C@@H](C)Oc1ccc(Oc2ncc(Cl)cc2F)cc1`, the outcome was “inactive”. For `COC(=O)c1ccccc1S(=O)(=O)NC(=O)Nc1nc(OC(F)F)cc(OC(F)F)n1`, the outcome was “inactive”. In the case of `Cc1nn(C)c(Oc2ccccc2)c1C=NOCc1ccc(C(=O)OC(C)(C)C)cc1`, the outcome is reported as “inactive”. For `CC(C)(c1ccc(O)cc1)c1ccc(O)cc1`, the outcome was “inactive”. With `CCNc1nc(N)nc(Cl)n1` the outcome was “inactive”. With `CCCOC(=O)NCCCN(C)C` the outcome was “inactive”. For `S=C([S-])NCCNC(=S)[S-].[Mn+2]`, the outcome was “inactive”. For `COC(=O)CSc1cc(N=c2sc(=O)n3n2CCCC3)c(F)cc1Cl`, the outcome was “inactive”. With `CCCOC(=O)c1ccc(C(=O)OCCC)nc1` the outcome was “inactive”. In the case of `CCCCCCC(C)OC(=O)COc1nc(F)c(Cl)c(N)c1Cl` (stereo not given), the AC50 is reported as 64 µM (active). With `COC(=O)c1ccc(CNS(C)(=O)=O)cc1S(=O)(=O)NC(=O)Nc1nc(OC)cc(OC)n1` the outcome was “inactive”. For `S=C(S)NCCNC(=S)S.[Mn+2].[S-]C([S-])=NCCN=C([S-])[S-].[Zn+2]`, the outcome was “inactive”.
